High-throughput results from PubChem BioAssay.
Shown is part of a subset that was picked to be rich in hits.
Pf Dd2 inh: inhibitors of Plasmodium falciparum Dd2 growth; P. falciparum Dd2 growth, SYBR Green, 72 h; Potency, µM (doses to about 28.9 µM), for the others: at the highest dose activity, negative = inhibition, actives largely listed as inhibitors; 120,000 compounds, 4.3% hits; active means well fitted inhibition curve with a large enough effect;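 further: plate controls were DMSO vehicle for no effect and reference drug for full effect; nearly all actives have a fitted effect of over 65% in size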
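Infected erythrocytes (Dd2, 0.3% parasitemia, 2.5% hematocrit final) are added to compound in RPMI-1640/Albumax II medium, grown 72 h at 37C in low oxygen, then lysed with saponin/Triton-X containing SYBR Green and read by fluorescence.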
* = called active by the depositor; i = inactive; [ ] = remark or other dose. Potency means the concentration at half of the fitted maximal effect.

SMILES	Pf Dd2 inh
COc1cccc(NC(=O)c2cc3c(N4CCSCC4)nc(C)cn3n2)c1	i
O=C(NC1CCCCC1)c1ccc(CSc2nc3cccnc3n2Cc2cccc(F)c2)cc1	11µM*
OCCOCCn1cnc(-c2ccccc2)c1-c1ccccc1Cn1cccn1	-11%
O=S(=O)(Cc1ccccc1)N[C@H]1CO[C@H]2[C@@H]1OC[C@@H]2n1nnnc1Oc1ccc(-n2ccnc2)cc1	-19%
Cn1nccc1C(=O)N1CCC(F)(c2nc(-c3ccccc3)no2)CC1	5%
CC(=O)N[C@@H]1CN(C(=O)C2(c3ccccc3)CC2)C[C@H]1CO	21%
CCCN1CCC(NC(=O)c2cc(COc3ccccc3)[nH]n2)CC1	2%
Cc1ccc(-c2cc(N3CCCN(C(=O)Cc4cccs4)CC3)n[nH]2)cc1C	i
COc1ccc(C(=O)N2CC(Oc3ccccc3-c3nc(-c4ccccc4)no3)C2)cc1	0.89µM*
COc1ccc(-c2nc(C(C)C)nc3c2CCN(C(=O)Nc2ccccc2)CC3)cc1	5µM*
Cc1cccc(OC[C@H]2C[C@@H](NC(=O)c3ccccc3)[C@H](O)[C@@H]2O)n1	-12%[44.1 µM]
CC(C)c1nc2c(c(-c3ccc(Cl)cc3)n1)CCN(Cc1cccnc1)CC2	11µM*
Cn1c(CNC(=O)CN2CC3CC(C2)[C@H]2CCCC(=O)N2C3)nc2ccccc21 (some centres not stated)	-8%
CC1(c2ccccc2)N(Cc2ccccc2F)C(=O)OC12CCN(C(=O)Cc1ccc(O)cc1)CC2 (configuration not stated)	-6%
O=C1COc2ccc(-c3ccc4c(c3)OCO4)nc2CN1Cc1ccc(F)cc1	-13%[44.1 µM]
CC(C)(C)CC(=O)N1C[C@@H]2C[C@H]1C(=O)N(CC1CC1)c1ccccc1O2	-15%[44.1 µM]
Cc1noc(-c2cccn3c(CNC(=O)c4cccc(Cl)c4)nnc23)n1	i
CCOC(=O)c1ccc(NC(=O)CCCc2nc(-c3cc(OC)c(OC)c(OC)c3)no2)cc1	13µM*
Cc1nc(CCNC(=O)CC(C)(C)C)no1	i
COc1ccc(C(C)=O)cc1CSc1nc(Nc2ccc(F)c(F)c2)c2ccccc2n1	11µM*
COCC(=O)NC[C@H]1O[C@@H](CO)[C@@H](O)[C@H]1N1CCC(C)CC1	-6%[44.1 µM]
Cc1cn2nc(C(=O)NC3CCCC3)cc2c(N2CCCC2)n1	i
O=C(Nc1cccc(-c2nnc3n2CCCC3)c1)Nc1ccccc1F	8%
COc1ccc(C(=O)N[C@@H]2CCC[C@@H]2C(=O)NCc2ccc(OC(F)(F)F)cc2)cc1	2%
CN(C)CCNC(=O)c1cccc2c1CCN2C(=O)Nc1ccccc1	-18%
SMILES	Pf Dd2 inh
O=C(c1ccc(F)cc1)N1CCC(OCCOc2cccnc2)CC1	i
CC(C)C[C@@H]1N[C@H](C(=O)NCC2CC2)Cc2cn(Cc3nccn3C)c3cccc1c23	-18%[44.1 µM]
COCC(=O)N[C@H]1CC[C@]2(C)CC[C@@H]([C@H](C)C(=O)N3CCCCC3)[C@H](O)[C@H]2[C@@H]1C	34%[44.1 µM]
COc1cccc(N2C(=O)NC(=NC3CCCC3)C23CCCN(C(=O)c2ccccc2)C3)c1 (configuration not stated)	8%
Cc1ccc(S(=O)(=O)N(C)C2CCCc3ccccc32)cc1 (configuration not stated)	i
Cc1cccc(N2CCN(S(=O)(=O)c3cc(Br)cc4c3N(C(=O)C3CC3)CC4)CC2C)c1 (configuration not stated)	11µM*
CCc1cn[nH]c1C1CCCN(C(=O)c2ccc(Cn3nnnc3C)cc2)C1 (configuration not stated)	10%
O=C(Cn1c(-c2cccs2)cc2ccccc21)NCCCN1CCN(c2cccc(Cl)c2)CC1	11µM*
CC1(C)[C@H](Cc2cc(CN3CCOCC3)on2)C[C@@H]1NC(=O)Nc1ccc(F)cc1	i
COc1ccc(NS(=O)(=O)c2cc3c(cc2C)NC(=O)CO3)c(OC)c1	4%
CN(C)c1nc(-c2ccncc2)nc2c1CCN(C(=O)c1[nH]ncc1Cl)C2	-29%
CC(C)N1CCN(Cc2nnc3cc(-c4nc(-c5ccccc5)no4)ccn23)CC1	i
O=C1CO[C@H]2CCN(Cc3ccncc3)CC[C@@H]2N1Cc1ccccc1	i
CN1CCNc2cc(Nc3ccc(F)cc3)ncc2C1	i
CC(C)c1nc2c(c(-c3ccc(O)cc3)n1)CN(C(=O)N(C)C)CC2	i
CC1(c2ccccc2)N(Cc2ccccc2C#N)C(=O)OC12CCN(c1ccncc1)CC2 (configuration not stated)	11µM*
CN1CCN(c2nc3c(c(=O)[nH]2)CCN(Cc2ccccc2Cl)CC3)CC1	21%[5.79 µM]
COC(=O)CCC(=O)N1CCCC(CCc2c(F)cccc2F)C1 (configuration not stated)	-8%
COc1cc(NC(=O)Cn2ccn3nc(-c4ccc(F)cc4)c(CO)c3c2=O)cc(OC)c1	-21%
O=C(C1CCCN(c2nc3ncccc3o2)C1)N1CCN(c2ncccn2)CC1 (configuration not stated)	i
CC(C)(C)c1ccccc1NC(=O)CSc1nc(-c2cccs2)cc(C(F)(F)F)n1	i
COc1cccc(CNC(=O)[C@@H]2C[C@@H](O)CN2C2CCN(C(=O)COc3ccccc3)CC2)c1	i
CCCN(CCC)CCNC(=O)c1cc2c(-c3ccccc3F)nn(C)c2s1	4µM*
CN(Cc1ccccc1)C(=O)c1ccc(CSc2nc3cccnc3n2Cc2ccccc2)cc1	10µM*
COCCN1Cc2nc(Nc3ccc(C(F)(F)F)cc3)ccc2OCC1=O	13µM*
SMILES	Pf Dd2 inh
COc1ccc(N2Cc3c(NCC4CC4)ncnc3N(C)CC2=O)cc1	14%
COc1ccc(-c2nc(C)nc3c2CCN(C(=O)c2ccc(C)cc2)CC3)cc1	-19%
O=C(c1n[nH]c2ccccc12)N1CCC(N2C(=O)C(OCC3CC3)C23CCCCC3)CC1 (configuration not stated)	4.5µM*
Cc1ccc(-c2nnc(Nc3ccccc3O)c3ccccc23)cc1	-24%
CCOc1ccc(NC(=O)c2ccc(F)c(S(=O)(=O)N(CC)Cc3ccccc3)c2)cc1	13%
Cn1ncc(CN2CC[C@@H](c3ccc4c(c3)OCO4)[C@H](O)C2)c1C1CC1	-23%
CCOc1ccc(/C=C/C(=O)Nc2ccc3nc(N(CC)CC)cc(C)c3c2)cc1OC	1µM*
CCOc1ccccc1C(=O)N[C@@H]1CN(Cc2cccnc2)C[C@H]1CN(C)C	-37%
O=C(c1ccccn1)N1CCn2c(nn(-c3ccc(F)cc3F)c2=O)C1	i
Cn1cnc(C(=O)N2CC3CC(C2)[C@H]2CCCC(=O)N2C3)c1 (some centres not stated)	2%
COCC1(CNCc2cn(C)c3ccccc23)C[C@@H](O)[C@@H](O)C1 (some centres not stated)	i
Cc1ccccc1N1Cc2c(NCCc3ccccc3F)ncnc2N(C)CC1=O	i
N#C/C(=C\c1ccc(Cl)cc1)c1nc2ccccc2[nH]1	i
COc1cccc(N2C(=O)NC(=NC3CCCCC3)C23CCN(Cc2ccccc2)C3)c1 (configuration not stated)	40%
